# Experimental data published in publication PMC7862700, “An all-to-all approach to the identification of sequence-specific readers for epigenetic DNA modifications on cytosine”.
# What was measured:
# Experiment in all cases: DAPPL (digital affinity profiling via proximity ligation, sequencing); 10 mM Tris-HCl pH 7.5, 50 mM NaCl, 1 mM DTT, 4% glycerol, room temperature, 30 min; GST-TFs on glutathione beads, 16-mer random dsDNA library, 0.1% formaldehyde crosslink after washing; high values mean tight binding
# Details in all cases: protein: recombinant; tags: N-terminal GST; dsDNA, one strand shown
# [1] = target: T1, ERG (Homo sapiens, UniProt P11308 1-479)
# T1 sequence: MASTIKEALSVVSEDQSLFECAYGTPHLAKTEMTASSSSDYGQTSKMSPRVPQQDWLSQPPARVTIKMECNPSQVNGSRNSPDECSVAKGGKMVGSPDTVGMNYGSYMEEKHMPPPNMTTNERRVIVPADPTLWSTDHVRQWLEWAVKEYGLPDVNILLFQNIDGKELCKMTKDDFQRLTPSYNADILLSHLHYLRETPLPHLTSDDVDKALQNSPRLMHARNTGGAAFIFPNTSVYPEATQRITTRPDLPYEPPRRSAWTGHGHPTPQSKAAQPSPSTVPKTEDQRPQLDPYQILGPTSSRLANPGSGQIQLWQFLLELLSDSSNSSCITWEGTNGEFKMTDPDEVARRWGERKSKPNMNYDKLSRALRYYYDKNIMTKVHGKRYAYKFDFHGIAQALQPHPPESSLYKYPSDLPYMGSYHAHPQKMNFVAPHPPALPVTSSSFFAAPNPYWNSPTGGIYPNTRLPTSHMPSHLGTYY
# In short: (§1)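 The binding signal reported is, for every hexamer, its read frequency for a factor over its read frequency for the tag-only sample. Reads came from pools of yeast-expressed, GST-fused human transcription factors on glutathione beads, barcoded with DNA and mixed with that sample, which were incubated with 200 nmole of a random double-stranded 16-mer DNA library in Tris/NaCl/DTT/glycerol buffer at room temperature for 30 min. After washing, the pools were crosslinked with 0.1% formaldehyde, proximity-ligated with BsaI/T4 ligase for 1 h at 37 °C, PCR-amplified and sequenced on an Illumina NextSeq500.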
# [2] = target: CRX (Homo sapiens, UniProt O43186 1-299)
# Chain of CRX (O43186 whole entry): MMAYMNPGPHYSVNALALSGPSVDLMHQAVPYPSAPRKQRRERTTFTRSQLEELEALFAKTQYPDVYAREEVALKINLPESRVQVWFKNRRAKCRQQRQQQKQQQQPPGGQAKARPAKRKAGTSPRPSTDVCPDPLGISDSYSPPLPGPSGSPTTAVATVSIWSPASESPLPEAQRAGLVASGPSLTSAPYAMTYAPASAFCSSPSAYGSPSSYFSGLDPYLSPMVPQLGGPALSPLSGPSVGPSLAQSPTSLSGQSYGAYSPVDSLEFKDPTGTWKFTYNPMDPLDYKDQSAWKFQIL
# In short: as §1
# [3] = target: T2, SPDEF (Homo sapiens, UniProt O95238 1-335)
# T2 sequence: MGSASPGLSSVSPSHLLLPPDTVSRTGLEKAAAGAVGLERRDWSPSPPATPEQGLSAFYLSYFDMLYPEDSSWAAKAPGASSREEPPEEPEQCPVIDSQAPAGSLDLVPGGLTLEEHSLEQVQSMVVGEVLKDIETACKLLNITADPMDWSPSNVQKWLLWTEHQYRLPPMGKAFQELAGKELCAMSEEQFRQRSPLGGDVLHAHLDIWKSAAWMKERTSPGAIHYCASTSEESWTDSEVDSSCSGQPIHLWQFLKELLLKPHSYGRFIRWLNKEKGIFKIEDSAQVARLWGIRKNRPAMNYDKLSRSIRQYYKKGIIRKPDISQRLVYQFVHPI
# In short: as §1
# [4] = target: SPI1 (Homo sapiens, UniProt P17947 1-270)
# In short: as §1
# [5] = target: T3, FEV (Homo sapiens, UniProt Q99581 1-238)
# T3 sequence: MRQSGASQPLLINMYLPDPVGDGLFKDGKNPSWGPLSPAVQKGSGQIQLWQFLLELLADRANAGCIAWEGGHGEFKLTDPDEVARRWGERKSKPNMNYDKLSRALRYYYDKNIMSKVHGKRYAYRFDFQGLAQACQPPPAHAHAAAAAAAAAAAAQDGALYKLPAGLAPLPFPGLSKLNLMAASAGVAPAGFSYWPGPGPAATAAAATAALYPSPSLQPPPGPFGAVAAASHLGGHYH
# In short: as §1
# [6] = target: T4, ELF5 (Homo sapiens, UniProt Q9UKW6-2 1-255)
# T4 sequence: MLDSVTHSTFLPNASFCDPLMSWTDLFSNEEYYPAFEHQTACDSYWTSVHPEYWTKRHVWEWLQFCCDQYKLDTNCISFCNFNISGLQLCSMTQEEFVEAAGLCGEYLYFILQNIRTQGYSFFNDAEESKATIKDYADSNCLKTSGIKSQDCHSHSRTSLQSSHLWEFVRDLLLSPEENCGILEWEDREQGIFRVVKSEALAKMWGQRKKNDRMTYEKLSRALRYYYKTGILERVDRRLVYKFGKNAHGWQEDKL
# In short: as §1
sequence,measurement,setting,value
TGTGAT,binding signal,[1],"1.06 fold enrichment (6-mer frequency, TF over GST control)"
same,binding signal,[2],"1.12 fold enrichment (6-mer frequency, TF over GST control)"
same,binding signal,[3],"1.06 fold enrichment (6-mer frequency, TF over GST control)"
CCATGG,binding signal,[1],"1.08 fold enrichment (6-mer frequency, TF over GST control)"
same,binding signal,[4],"1.05 fold enrichment (6-mer frequency, TF over GST control)"
CCACAG,binding signal,[5],"1.01 fold enrichment (6-mer frequency, TF over GST control)"
ACCGTT,binding signal,[3],"1.01 fold enrichment (6-mer frequency, TF over GST control)"
CGTACG,binding signal,[3],"1.02 fold enrichment (6-mer frequency, TF over GST control)"
GACGAC,binding signal,[3],"1.04 fold enrichment (6-mer frequency, TF over GST control)"
same,binding signal,[6],"1.02 fold enrichment (6-mer frequency, TF over GST control)"
GCCGTC,binding signal,[3],"1.03 fold enrichment (6-mer frequency, TF over GST control)"
ATTGAG,binding signal,[4],"1 fold enrichment (6-mer frequency, TF over GST control)"
same,binding signal,[2],"1.11 fold enrichment (6-mer frequency, TF over GST control)"
same,binding signal,[3],"1.01 fold enrichment (6-mer frequency, TF over GST control)"
CAAGCT,binding signal,[2],"1.1 fold enrichment (6-mer frequency, TF over GST control)"
CGCGGC,binding signal,[1],"1.05 fold enrichment (6-mer frequency, TF over GST control)"
same,binding signal,[4],"1.05 fold enrichment (6-mer frequency, TF over GST control)"
same,binding signal,[5],"1.06 fold enrichment (6-mer frequency, TF over GST control)"
same,binding signal,[3],"1.04 fold enrichment (6-mer frequency, TF over GST control)"
TGTCAA,binding signal,[1],"1.05 fold enrichment (6-mer frequency, TF over GST control)"
same,binding signal,[4],"1 fold enrichment (6-mer frequency, TF over GST control)"
same,binding signal,[6],"1.01 fold enrichment (6-mer frequency, TF over GST control)"
TTGACG,binding signal,[1],"1.06 fold enrichment (6-mer frequency, TF over GST control)"
same,binding signal,[4],"1.04 fold enrichment (6-mer frequency, TF over GST control)"
same,binding signal,[5],"1.1 fold enrichment (6-mer frequency, TF over GST control)"
same,binding signal,[2],"1.01 fold enrichment (6-mer frequency, TF over GST control)"
same,binding signal,[6],"1.07 fold enrichment (6-mer frequency, TF over GST control)"
GCAGCC,binding signal,[1],"1.04 fold enrichment (6-mer frequency, TF over GST control)"
same,binding signal,[5],"1.03 fold enrichment (6-mer frequency, TF over GST control)"
TCGTTA,binding signal,[2],"1.1 fold enrichment (6-mer frequency, TF over GST control)"
CCCGCG,binding signal,[1],"1.02 fold enrichment (6-mer frequency, TF over GST control)"
CACACC,binding signal,[1],"1.04 fold enrichment (6-mer frequency, TF over GST control)"
same,binding signal,[5],"1.07 fold enrichment (6-mer frequency, TF over GST control)"
same,binding signal,[3],"1.02 fold enrichment (6-mer frequency, TF over GST control)"
same,binding signal,[6],"1.03 fold enrichment (6-mer frequency, TF over GST control)"
GATACA,binding signal,[1],"1.03 fold enrichment (6-mer frequency, TF over GST control)"
same,binding signal,[4],"1.01 fold enrichment (6-mer frequency, TF over GST control)"
same,binding signal,[3],"1.24 fold enrichment (6-mer frequency, TF over GST control)"
same,binding signal,[6],"1 fold enrichment (6-mer frequency, TF over GST control)"
GTTTGT,binding signal,[3],"1.01 fold enrichment (6-mer frequency, TF over GST control)"
same,binding signal,[6],"1.03 fold enrichment (6-mer frequency, TF over GST control)"
GTGGCA,binding signal,[4],"1.04 fold enrichment (6-mer frequency, TF over GST control)"
same,binding signal,[5],"1.09 fold enrichment (6-mer frequency, TF over GST control)"
TGGCCA,binding signal,[1],"1.05 fold enrichment (6-mer frequency, TF over GST control)"
same,binding signal,[4],"1.05 fold enrichment (6-mer frequency, TF over GST control)"
same,binding signal,[5],"1.13 fold enrichment (6-mer frequency, TF over GST control)"
GTCGAC,binding signal,[1],"1.07 fold enrichment (6-mer frequency, TF over GST control)"
same,binding signal,[4],"1.08 fold enrichment (6-mer frequency, TF over GST control)"
same,binding signal,[5],"1.02 fold enrichment (6-mer frequency, TF over GST control)"
same,binding signal,[3],"1.06 fold enrichment (6-mer frequency, TF over GST control)"
TGATTG,binding signal,[1],"1.08 fold enrichment (6-mer frequency, TF over GST control)"
same,binding signal,[4],"1.04 fold enrichment (6-mer frequency, TF over GST control)"
CATGGC,binding signal,[1],"1.05 fold enrichment (6-mer frequency, TF over GST control)"
same,binding signal,[4],"1.04 fold enrichment (6-mer frequency, TF over GST control)"
same,binding signal,[5],"1.04 fold enrichment (6-mer frequency, TF over GST control)"
ACTGTC,binding signal,[4],"1 fold enrichment (6-mer frequency, TF over GST control)"
AGTTGC,binding signal,[4],"1.07 fold enrichment (6-mer frequency, TF over GST control)"
same,binding signal,[6],"1.02 fold enrichment (6-mer frequency, TF over GST control)"
TCGTTG,binding signal,[3],"1.01 fold enrichment (6-mer frequency, TF over GST control)"
CTGGTG,binding signal,[4],"1.04 fold enrichment (6-mer frequency, TF over GST control)"
same,binding signal,[3],"1.01 fold enrichment (6-mer frequency, TF over GST control)"
CGCACA,binding signal,[1],"1.02 fold enrichment (6-mer frequency, TF over GST control)"
same,binding signal,[5],"1.02 fold enrichment (6-mer frequency, TF over GST control)"
same,binding signal,[6],"1.04 fold enrichment (6-mer frequency, TF over GST control)"
CGGGCT,binding signal,[1],"1.02 fold enrichment (6-mer frequency, TF over GST control)"
same,binding signal,[5],"1.01 fold enrichment (6-mer frequency, TF over GST control)"
same,binding signal,[3],"1.07 fold enrichment (6-mer frequency, TF over GST control)"
GACGTT,binding signal,[6],"1.01 fold enrichment (6-mer frequency, TF over GST control)"
ACGTCA,binding signal,[1],"1.01 fold enrichment (6-mer frequency, TF over GST control)"
TGTTGG,binding signal,[3],"1 fold enrichment (6-mer frequency, TF over GST control)"
GACTCA,binding signal,[5],"1 fold enrichment (6-mer frequency, TF over GST control)"
CCGGTG,binding signal,[1],"1.19 fold enrichment (6-mer frequency, TF over GST control)"
same,binding signal,[5],"1.35 fold enrichment (6-mer frequency, TF over GST control)"
same,binding signal,[3],"1.13 fold enrichment (6-mer frequency, TF over GST control)"
GTGCGC,binding signal,[4],"1.02 fold enrichment (6-mer frequency, TF over GST control)"
CAGCGC,binding signal,[1],"1.03 fold enrichment (6-mer frequency, TF over GST control)"
GACACT,binding signal,[4],"1.02 fold enrichment (6-mer frequency, TF over GST control)"
same,binding signal,[6],"1.05 fold enrichment (6-mer frequency, TF over GST control)"
GGATGG,binding signal,[3],"1.09 fold enrichment (6-mer frequency, TF over GST control)"
same,binding signal,[6],"1.03 fold enrichment (6-mer frequency, TF over GST control)"
CCTGGC,binding signal,[1],"1.15 fold enrichment (6-mer frequency, TF over GST control)"
same,binding signal,[4],"1.05 fold enrichment (6-mer frequency, TF over GST control)"
AGTATA,binding signal,[1],"1 fold enrichment (6-mer frequency, TF over GST control)"
same,binding signal,[4],"1.04 fold enrichment (6-mer frequency, TF over GST control)"
same,binding signal,[2],"1.07 fold enrichment (6-mer frequency, TF over GST control)"
same,binding signal,[6],"1.03 fold enrichment (6-mer frequency, TF over GST control)"
GATTCG,binding signal,[2],"1.06 fold enrichment (6-mer frequency, TF over GST control)"
same,binding signal,[3],"1 fold enrichment (6-mer frequency, TF over GST control)"
GCTTAA,binding signal,[2],"3.04 fold enrichment (6-mer frequency, TF over GST control)"
same,binding signal,[3],"1.06 fold enrichment (6-mer frequency, TF over GST control)"
CGCGAA,binding signal,[2],"1.05 fold enrichment (6-mer frequency, TF over GST control)"
same,binding signal,[3],"1.01 fold enrichment (6-mer frequency, TF over GST control)"
